# Inconclusive results are not listed. Active and inactive are the calls of the source. The call rests on the fitted dose curve; in most records, active means well fitted cell-killing curve with a large enough effect; inconclusive means small, poorly fitted or top-dose-only effect, or effect the other way; inactive means no such curve, though single readings can be large or run the other way. *1 amine or outer side, *2 acyl side, *3 side chain or, on linkers, in order; H or OH if unused. Where a SMILES comes first, the peptide text is derived from it. Bridges are numbered along the chain shown (N, C = ends). Roman numbers before positions name the chains, in order. [ ]: non-standard residue; d: D form. Actinocin(9to1) = Cc1c2oc3c(C)ccc(C(=O)[*:1])c3nc-2c(C(=O)[*:2])c(N)c1=O; NMeV = CN[C@H](C(=O)O)C(C)C; Sar = CNCC(=O)O
# Test system: SKOV3
# Experiment: Confirmatory qHTS for gynecologic anti-cancer compounds from libraries of approved drugs and bioactive compounds; further: nearly all actives have a fitted effect of over 55% in size
# Conditions: gynecologic cancer cell panel viability, ATPlite luminescence, 48 h; series mostly up to 57.6 µM
# Summary of the method: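 ATPlite luminescence read-out of cell viability; IC50 from 11-point 1:3 titrations, 57.5 uM to 0.977 nM, 48 h compound exposure at 37 C, 5% CO2. Cells seeded at 1,000/well 16 h before dosing.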
# Potency means the concentration at half of the fitted maximal effect.
row,Structure (SMILES),Potency
1,COc1cccc2c1C(=O)c1c(O)c3c(c(O)c1C2=O)C[C@@](O)(C(=O)CO)C[C@@H]3O[C@H]1C[C@H](N)[C@H](O[C@@H]2CCCCO2)[C@H](C)O1,0.685 µM (active)
2,COc1ccc(CCC(=O)c2c(O)cc(O[C@@H]3O[C@H](CO)[C@@H](O)[C@H](O)[C@H]3O[C@@H]3O[C@@H](C)[C@H](O)[C@@H](O)[C@H]3O)cc2O)cc1O,inactive
3,NC(=O)c1cnc(-c2ccc(C3(N)CCC3)cc2)c(-c2ccccc2)c1,9.68 µM (active)
4,C[C@]12CCC(=O)C=C1[C@@H]1C[C@@H]1[C@H]1[C@@H]3[C@@H]4C[C@@H]4[C@@]4(CCC(=O)O4)[C@@]3(C)CC[C@@H]12,inactive
5,COc1cc2c(c(OC)c1OC)-c1ccc(OC)c(=O)cc1[C@@H](NC(C)=O)CC2,inactive
6,Cc1csc(NC(=O)c2sc3nc4c(c(C(F)(F)F)c3c2N)CCC4)n1,1.53 µM (active)
7,O=c1[nH]c(=O)n([C@H]2C[C@H](O)[C@@H](CO)O2)cc1Br,inactive
8,O=C(O)C1(Cc2cccc(Nc3nccs3)n2)CCC(Oc2cccc(Cl)c2F)CC1 (centres undefined),inactive
9,COc1cc(N2CCC(N(C)C)CC2)ccc1Nc1ncc(Cl)c(Nc2ccccc2P(C)(C)=O)n1,6.11 µM (active)
10,CCCCc1nc2cc(/C=C/C(=O)NO)ccc2n1CCN(CC)CC,0.769 µM (active)
11,O=C(/C=C/c1cccc(S(=O)(=O)Nc2ccccc2)c1)NO,1.88 µM (active)
12,NC(=O)Nc1cc(-c2cccc(F)c2)sc1C(=O)NC1CCCNC1 (centres undefined),5.44 µM (active)
13,"Cc1c2oc3c(C)ccc(C(=O)N[C@@H]4C(=O)N[C@H](C(C)C)C(=O)N5CCC[C@H]5C(=O)N(C)CC(=O)N(C)[C@@H](C(C)C)C(=O)O[C@@H]4C)c3nc-2c(C(=O)N[C@@H]2C(=O)N[C@H](C(C)C)C(=O)N3CCC[C@H]3C(=O)N(C)CC(=O)N(C)[C@@H](C(C)C)C(=O)O[C@@H]2C)c(N)c1=O (I: T[dV]P[Sar][NMeV] / II: T[dV]P[Sar][NMeV]; ester I:1-I:C, II:1-II:C; linker I:N-II:N via Actinocin(9to1))",0.544 µM (active)
14,CC(C)C[C@H](NC(=O)[C@H](CCc1ccccc1)NC(=O)CN1CCOCC1)C(=O)N[C@@H](Cc1ccccc1)C(=O)N[C@@H](CC(C)C)C(=O)[C@@]1(C)CO1,13.7 µM (active)
15,N#CC1(c2cccc(C(=O)Nc3cc(Oc4ccc5nc(NC(=O)C6CC6)sc5n4)ccc3F)c2Cl)CC1,17.2 µM (active)
16,CCN1CCN(Cc2ccc(Nc3ncc(F)c(-c4cc(F)c5nc(C)n(C(C)C)c5c4)n3)nc2)CC1,inactive
17,C=CC(=O)Nc1cc2c(Nc3ccc(F)c(Cl)c3)ncnc2cc1OCCCN1CCOCC1,24.3 µM (active)
18,COc1cc2c(Oc3ccc(-c4cnc(Nc5ccc(F)cc5)n(C)c4=O)cc3F)ccnc2cc1OCCCN1CCOCC1,inactive
19,CC[C@]1(O)C[C@H]2CN(CCc3c([nH]c4ccccc34)[C@@](C(=O)OC)(c3cc4c(cc3OC)N(C=O)[C@H]3[C@@](O)(C(=O)OC)[C@H](OC(C)=O)[C@]5(CC)C=CCN6CC[C@]43[C@@H]65)C2)C1,inactive

# From PubChem BioAssay AID1345085 (National Center for Advancing Translational Sciences (NCATS), 2018)
